sPLA2-III inh = human group III sPLA2 inhibitors, primary screen, biochemical, QFRET, BODIPY PC-A2 liposome substrate; 370,000 tested, 0.56% active; inhibition, % at 12.2 µM; QFRET BODIPY PC-A2 liposome hydrolysis, fluorescence; Group 3 secretory phospholipase A2 (Homo sapiens), Q9NZ20;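 active = inhibition above mean plus 3 SD of compounds lying within the high and low control bounds, cut at about 19% in these data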
NadD block = inhibitors of S. aureus NadD, primary screen, biochemical, colorimetric, uHTS; purified NadD enzyme, colorimetric absorbance read-out; 360,000 tested, 0.78% active; inhibition, % at 20 µM; in the data active = inhibition above about 26%
ARNT-TACC3 inh = disruptors of ARNT/TACC3 protein interaction, primary screen, biochemical, AlphaScreen, single concentration | Transforming acidic coiled-coil-containing protein 3 (Homo sapiens), Q9Y6A5 | inhibition, % at 9.99 µM | AID 623870, 2012 | AlphaScreen His-ARNT PAS-B/GST-TACC3 binding, luminescence; TACC3 fragment carries E629A point mutation | 390,000 tested, 0.66% active;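 active = mean inhibition of replicates at least 50% and at least half of replicates each reaching 50%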
Neddyl block = inhibitors of cullin neddylation, primary screen, biochemical, TR-FRET, uHTS, NAE and Ubc12 | NEDD8-conjugating enzyme Ubc12 (Homo sapiens) + NEDD8-activating enzyme E1 regulatory … | 360,000 tested, 0.58% active | inhibition, % at 25 µM; in the data active = inhibition above about 36%
Target sequence (P61081 whole entry, looked up): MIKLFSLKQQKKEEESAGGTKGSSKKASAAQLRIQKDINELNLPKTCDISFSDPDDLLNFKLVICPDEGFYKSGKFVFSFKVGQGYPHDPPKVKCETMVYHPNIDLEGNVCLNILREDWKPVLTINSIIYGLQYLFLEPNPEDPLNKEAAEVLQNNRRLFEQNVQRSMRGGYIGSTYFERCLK
Target sequence (Q13564 whole entry, looked up): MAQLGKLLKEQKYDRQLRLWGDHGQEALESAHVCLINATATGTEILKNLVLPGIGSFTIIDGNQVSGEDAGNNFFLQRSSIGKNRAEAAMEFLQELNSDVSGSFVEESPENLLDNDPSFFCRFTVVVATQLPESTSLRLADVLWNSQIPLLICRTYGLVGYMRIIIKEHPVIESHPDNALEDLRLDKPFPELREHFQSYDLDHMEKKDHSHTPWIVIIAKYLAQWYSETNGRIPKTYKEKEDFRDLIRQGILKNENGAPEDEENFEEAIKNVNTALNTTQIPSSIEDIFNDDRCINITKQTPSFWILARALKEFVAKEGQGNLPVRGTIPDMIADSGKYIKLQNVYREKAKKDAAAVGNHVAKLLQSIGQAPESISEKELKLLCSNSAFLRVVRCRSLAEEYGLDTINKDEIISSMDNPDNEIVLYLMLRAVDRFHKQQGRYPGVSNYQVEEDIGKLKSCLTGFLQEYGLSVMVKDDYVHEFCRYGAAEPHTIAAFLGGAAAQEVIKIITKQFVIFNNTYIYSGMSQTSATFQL
DAGLB inh = DAGLB lipase inhibitors, primary screen, biochemical, fluorescence, HTS. Diacylglycerol lipase-beta (Homo sapiens), Q8NCG7. HEK293T DAGLB membrane lysate, EnzChek fluorogenic substrate. inhibition, % at 5.17 µM. 340,000 tested, 0.059% active. AID 504411, 2011; in the data active = inhibition above about 34%
NadD inh conf = inhibitors of S. aureus NadD, confirmation, biochemical, colorimetric, single concentration; shares compounds with NadD block; purified S. aureus NadD, colorimetric enzyme assay; inhibition, % at 20 µM; 2,000 tested, 13% active; AID 624309, 2012; in the data active = inhibition mostly above about 42%, no sharp cut-off; inactive = mostly below about 42%
Large screens that a line does not name were inactive (follow-up assays come after a bar, where shown); ! = a repeat was not active. Most compounds without a hit are left out; they make up all but 2% or so of the library.

COc1ccc(S(=O)(=O)N2CCC(C(=O)NCCN3CCOCC3)CC2)cc1OC	NadD block 33 | NadD inh conf inactive
CCCc1ccc(-c2cc(C(=O)N/N=C/c3ccc([N+](=O)[O-])o3)c3ccccc3n2)cc1	NadD block 34 | NadD inh conf inactive
O=C(/C=C/c1ccco1)NC(=S)Nc1nc(-c2ccc3ccccc3c2)cs1	NadD block 30 | NadD inh conf inactive
Cc1cccc(NC(=O)NNC(=O)c2ccc3ccccc3c2)c1	none
O=C(Nc1ccc(N2CCCC2)cc1)C(c1ccccc1)c1ccccc1	NadD block 37 | NadD inh conf inactive
COC(=O)C[C@H]1CC[C@@H]2[C@@H](COc3ccc(NC(=O)c4cccc(F)c4)cc3C(=O)N2C)O1	none (no result: sPLA2-III inh, NadD block, Neddyl block, DAGLB inh)
CCCN1[C@H](C(=O)N2CCCCC2)[C@@H](CO)[C@@H]2Cn3c(cccc3=O)[C@@H]21	none (no result: sPLA2-III inh, NadD block, Neddyl block, DAGLB inh)
CC(C)C[C@@H](CN1CCC[C@H]1CN1C(=O)C(=O)NC[C@@H]1Cc1ccc(O)cc1)N1C[C@H](Cc2ccccc2)N(CC2CCCCCC2)C(=O)C1=O	NadD block 38 (no result: ARNT-TACC3 inh, DAGLB inh) | NadD inh conf inactive
CO[C@H]1CN(C)C(=O)c2cc(NC(=O)C3CC3)ccc2OC[C@H](C)N(C(C)=O)C[C@@H]1C	none (no result: sPLA2-III inh, NadD block, Neddyl block, DAGLB inh)
CNC[C@H]1OCCCC[C@H](C)Oc2ccc(NS(=O)(=O)c3cn(C)cn3)cc2C(=O)N([C@@H](C)CO)C[C@H]1C	none (no result: sPLA2-III inh, NadD block, Neddyl block, DAGLB inh)
COc1cc2nc(SCc3ccc(Cl)cc3Cl)n(Cc3cccs3)c(=N)c2cc1OC	none
Cc1ccc(OCC(=O)Nc2nnc(S(=O)(=O)N3CCC(C)CC3)s2)cc1	NadD block 26.5 | NadD inh conf inactive
CCOC(=O)c1cc(-c2cccs2)nc2onc(C)c12	none (not shown: Neddyl block)
O=C(C[C@H]1CC[C@@H]2[C@H](COC[C@H](O)CN2S(=O)(=O)c2cccc(Cl)c2)O1)Nc1ccccc1	none (no result: sPLA2-III inh, NadD block, Neddyl block, DAGLB inh)
COc1cccc2c(=O)c3cccc(N)c3[nH]c12	NadD block 39 (not shown: Neddyl block) | NadD inh conf inactive
O=C(Nc1ccccc1C(F)(F)F)C1CCCC1	none
COc1ccc(C(C[N+](=O)[O-])c2c(-c3ccccc3)cc3ccccn23)c(OC)c1 (configuration not stated)	NadD block 33 | NadD inh conf inactive
CC(C)C[C@H]1CN([C@@H](Cc2ccccc2)CN2CCC[C@H]2CN2C(=O)C(=O)NC[C@@H]2Cc2ccc(O)cc2)C(=O)C(=O)N1CC1CCCCCC1	NadD block 36.4 (no result: ARNT-TACC3 inh, DAGLB inh) | NadD inh conf inactive
Cc1cc(C)c(Nc2n[nH]c(=S)s2)cc1C	NadD block 44.4 (no result: ARNT-TACC3 inh) | NadD inh conf inactive
COc1ccc(C(C(=O)NC2CCCC2)N(C(=O)c2snc(-c3ccc(F)cc3)c2N)c2cccc(F)c2)cc1 (configuration not stated)	NadD block 39 | NadD inh conf inactive
COC(=O)c1ccc(N2C(c3cc(OC)cc(OC)c3)=Cc3ccc(-c4ccc(C(N)=O)cc4)cc3C2CC(=O)C2CC2)cc1 (configuration not stated)	none (not shown: ARNT-TACC3 inh, Neddyl block, DAGLB inh)
CC[n+]1c(/C=C/c2ccc(OC)c(OC)c2)ccc2ccccc21	none
COc1cccc2c(=O)c3c([nH]c12)OC(C)(C)C3	none
COc1ccc(/C=N/Nc2nc(-c3cccc(S(=O)(=O)N4CCCC4)c3)cs2)c(OC)c1	NadD block 37 | NadD inh conf inactive
O=C(O)c1ccc2nc(-c3ccccc3)c(-c3ccccc3)nc2c1	none (no result: ARNT-TACC3 inh)
CCC(=O)NC(c1ccccc1OC)c1ccc2cccnc2c1O (configuration not stated)	none (no result: sPLA2-III inh)
COCC(=O)Nc1ccc2c(c1)C(=O)N(C)C[C@@H](OC)[C@@H](C)CN(Cc1ccccc1F)[C@@H](C)CO2	none (no result: sPLA2-III inh, NadD block, Neddyl block, DAGLB inh)
CC(C)C[C@@H](CNCC(=O)[C@H](CC(=O)O)NC(=O)c1[nH]cnc1C(=O)N[C@H](CN)CC(C)C)NC(=O)c1nc[nH]c1C(=O)N[C@@H](Cc1ccccc1)C(=O)O	NadD block 34.6 | NadD inh conf 52.2
CC(C(N)=O)N1c2cccc3cccc(c23)S1(=O)=O (configuration not stated)	none
CCn1c2ccccc2c2nc3cc(C(=O)O)ccc3nc21	none (no result: ARNT-TACC3 inh)
COc1ccc(C2/C(=C(/O)c3ccc4c(c3)CC(C)O4)C(=O)C(=O)N2CCCN2CCOCC2)cc1 (configuration not stated)	none
COCC(=O)Nc1ccc2c(c1)C(=O)N(C)C[C@H](OC)[C@@H](C)CN(Cc1cccc(F)c1)[C@@H](C)CO2	none (no result: sPLA2-III inh, NadD block, Neddyl block, DAGLB inh)
Nc1c(S(=O)(=O)c2ccccc2)c2nc3ccccc3nc2n1/N=C/c1ccco1	NadD block 37 (not shown: Neddyl block) | NadD inh conf inactive
COc1ccc(-n2cc(-c3ccc(Cl)cc3)[nH]c2=S)cc1	none
Cc1noc(NS(=O)(=O)c2ccc(NC(=O)CSc3nc4ccccc4[nH]3)cc2)c1C	none
Cc1ccc(/C=C/c2nc3sc(C(=O)O)c(C)c3c(=O)[nH]2)cc1[N+](=O)[O-]	NadD block 36 (no result: ARNT-TACC3 inh) | NadD inh conf inactive
Cc1ccccc1COc1ccc(/C(O)=C2/C(=O)C(=O)N(CCCn3ccnc3)C2c2ccco2)cc1 (configuration not stated)	NadD block 31.3 | NadD inh conf 53.4
COc1cc(/C=N/NC(=O)Cn2nc([N+](=O)[O-])cc2C)cc(Br)c1OCc1ccccc1	NadD block 35 | NadD inh conf inactive
O=C(N/N=C/c1cccc([N+](=O)[O-])c1)c1nc2ccccc2c(=O)[nH]1	none
Cc1cc(C)c2nc(NC(=O)c3cccc(S(=O)(=O)N4CCc5ccccc54)c3)sc2c1	NadD block 44 | NadD inh conf inactive
CC(=O)c1cccc(NC(=O)C2C3C=CC(C3=C(c3ccccc3)c3ccccc3)C2C(=O)O)c1 (configuration not stated)	NadD block 37 | NadD inh conf 50
